From the supplement of paper PMC13380429

Test system: Vero E6 infected with SARS-CoV-2
Assay: inhibition of SARS-CoV-2 cytopathic effect; higher = more antiviral protection, active = above 15
Settings: 48 h

Measured: inhibition of SARS-CoV-2 cytopathic effect

Cc1coc2c1C(=O)C(=O)c1c-2ccc2c1CCCC2(C)C [tanshinone-IIA]
inactive: 1 nM -0.65% | 8.33 nM 2.92% | 100 nM 0.8% | 833.33 nM -7.33% | 10000 nM -6.78%

CN1C/C=C/CCOc2cccc(c2)-c2ccnc(n2)Nc2cccc(c2)C1
inactive: 1 nM 5.51% | 8.33 nM 0.11% | 100 nM 0.3% | 833.33 nM -10.7% | 10000 nM -9.98%

C[C@@H](O)[C@@H]1NC(=O)[C@H](CCCCN)NC(=O)[C@@H](Cc2c[nH]c3ccccc23)NC(=O)[C@H](Cc2ccccc2)NC(=O)[C@@H](NC(=O)[C@H](N)Cc2ccccc2)CSSC[C@@H](C(=O)N[C@H](CO)[C@@H](C)O)NC1=O [octreotide]
inactive: 1 nM 2.23% | 8.33 nM -0.63% | 100 nM -1.24% | 833.33 nM 3.26% | 10000 nM -1.58%

CC(OC(=O)OC1CCCCC1)OC(=O)C1=C(CSc2nnnn2CCN(C)C)CS[C@@H]2[C@H](NC(=O)Cc3csc(N)n3)C(=O)N12 (stereo not given in full) [cefotiam-cilexetil]
inactive: 1 nM -0.8% | 8.33 nM 0.27% | 100 nM 0.74% | 833.33 nM 0.5% | 10000 nM -0.94%

C[C@H](NC(=O)/C(C#N)=C/c1cccc(Br)n1)c1ccccc1
inactive: 1 nM -2.07% | 8.33 nM -1.75% | 100 nM -2.65% | 833.33 nM 5.36% | 10000 nM -4.77%

C/C1=C/C[C@@H](/C(C)=C/c2csc(C)n2)OC(=O)C[C@H](O)C(C)(C)C(=O)[C@H](C)[C@@H](O)[C@@H](C)CCC1 [epothilone-D]
inactive: 1 nM 2.13% | 8.33 nM -0.55% | 100 nM -1.83% | 833.33 nM -0.53% | 10000 nM -1.4%
